A short description of assay [1]: Cell Viability - N2a (AID 540).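 Also: cells exposed to compound for 40 h at 37 °C; nearly all actives have a fitted effect of over 45% in size.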 Also: potency is read from the fitted curve at half-maximal effect.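 As to activity change, negative = cytotoxicity: plate controls were DMSO alone for no effect and tamoxifen control for full effect.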 Conditions: N2a mouse neuroblastoma cell viability; activity change, negative = cytotoxicity: at 92.2 µM (top of the series). The method, boiled down:
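First, 1500 N2a cells per well incubate 5 hr at 37 °C; next, compounds are added and incubated 40 hr at 37 °C; finally CellTiter-Glo is added and luminescence read after 20 min, with AC50 derived by Hill modeling.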

Assay [2] is described as follows: Cell Viability - NIH 3T3 (AID 541).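 Also: cells exposed to compound for 40 hours; nearly all actives have a fitted effect of over 25% in size.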 Also: potency is read from the fitted curve at half-maximal effect.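 As to activity change, negative = cytotoxicity: plate controls were DMSO alone for no effect and tamoxifen positive control for full effect.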 Conditions: NIH 3T3 cell viability, qHTS; activity change, negative = cytotoxicity: at 92.2 µM (top of the series). In a few lines: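 AC50 values reflect concentration-dependent loss of intracellular ATP in NIH 3T3 cells after 40 hr treatment in complete culture medium, quantified by luciferase-based luminescence.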
A short description of assay [3]: Cell Viability - H-4-II-E (AID 543).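 Also: cells exposed to compound for 40 hours; nearly all actives have a fitted effect of over 35% in size.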 Also: potency is read from the fitted curve at half-maximal effect. The method, boiled down: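 Here, cytotoxicity is measured in the rat hepatoma line H-4-II-E as loss of intracellular ATP after 40 hr compound treatment, detected by luciferase luminescence.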
Assay [4] in a line: Cell Viability - Mesenchymal (AID 546).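 Also: cells exposed to compound for 40 hours before reading.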 Also: potency is read from the fitted curve at half-maximal effect. The settings on record: mesenchymal cells viability, qHTS; activity change, negative = cytotoxicity: at 91.7 µM (top of the series). In a few lines: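 Normal human renal glomerulus-derived kidney mesenchymal cells, 1000 per well in complete medium, were treated with compounds for 40 hr at 37 °C. Viability was read as intracellular ATP by CellTiter-Glo luminescence; AC50 values came from Hill-equation fits of qHTS concentration-response data.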

Assay [5] can be described thus: Cellular Toxicity (caspase-3) HUV-EC-C (AID 656). In a few lines:
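Luminescent caspase-3/7 activation (aminoluciferin substrate cleavage) in HUV-EC-C cells after 16 hr compound exposure, 37°C. Signal normalized to DMSO basal and 100 uM tamoxifen as 100%; AC50 from concentration-response fitted with the Hill equation.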

Assay [6] can be described thus: Cellular Toxicity (caspase-3) BJ (AID 658).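 Also: cells exposed to compound for 16 hours; 0% = DMSO basal and 100% = 10 µM staurosporine.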 In a few lines:
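Luminescent aminoluciferin-substrate cleavage reports caspase 3/7 activity in normal human BJ fibroblasts after 16 hr compound exposure at 37 °C. Normalized to DMSO (basal) and 10 uM staurosporine (100%); AC50 from Hill fit of concentration-response.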

A short description of assay [7]: Cellular Toxicity (caspase-3) MRC-5 (AID 659).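 Also: cells exposed to compound for 16 h at 37 °C; 0% = DMSO basal and 100% = 10 µM staurosporine.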 The method, boiled down:
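Luminescence from caspase-cleaved aminoluciferin substrate (Caspase-Glo 3/7, 1 hr RT) reports caspase 3/7 activity in MRC-5 lung fibroblasts after 16 hr compound exposure. Normalized to DMSO basal and 10 uM staurosporine as 100%; AC50 from Hill fits.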

Assay [8] is described as follows: Cellular Toxicity (caspase-3) Mesangial (AID 660).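 Also: combined caspase 3 and 7 activity read by Caspase-Glo luminescence; cells exposed to compound for 16 h before the caspase read.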 Conditions: Potency: caspase-3 activation. In a few lines: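 Concentration-response qHTS: compound-induced rise in caspase 3/7 luminescence in human mesangial cells after 16 h, normalized to DMSO and 100 uM tamoxifen controls.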
Assay [9] can be described thus: Cellular Toxicity (caspase-3) Hek293 (AID 664).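 Also: cells exposed to compound for 16 h at 37 °C before readout.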 The settings on record: HEK293 caspase-3 activation, DMSO = 0%, 100 µM tamoxifen = 100%; at 92.2 µM (top of the series). In a few lines: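 Activation of caspase-3/7 is measured as increased luminescence from cleaved peptide-aminoluciferin substrate in HEK293 cells treated 16 hours at 37 °C. AC50 values come from Hill-equation fits of concentration-response data.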

Assay [10] can be described thus: Cellular Toxicity (caspase-3) N2a (AID 665).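 Also: compound exposure lasted 16 h at 37 °C before readout.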 In a few lines: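 Plated mouse neuroblastoma N2a cells received titrated compounds for 16 h in complete medium. Caspase activity was then detected with a peptide-aminoluciferin luminescent reagent.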
A short description of assay [11]: Cellular Toxicity (caspase-3) NIH 3T3 (AID 666).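 Also: caspase signal read after 16 h compound exposure; 0% = DMSO basal and 100% = 100 µM tamoxifen stimulation.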 The method, boiled down:
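Concentration-response qHTS in NIH 3T3 mouse fibroblasts scores caspase-3/7 activation as rising luminescence after 16 hr compound exposure. Signals are scaled between DMSO-only and 100 uM tamoxifen.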

A short description of assay [12]: Cell Viability - LYMP1-003 - Assay at 24 hr (AID 963). Also: potency is read from the fitted curve at half-maximal effect. In a few lines:
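Acute toxicity in LYMP1-003 lymphoblastoid cells: 24 hr compound treatment at 37 C, ATP measured with CellTiter-Glo after 30 min at room temperature. AC50 derived by fitting the Hill equation to qHTS titrations.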

The nature of assay [13]: Cell Viability - LYMP2-003 (AID 965).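 Also: cells exposed to compounds for 24 h before reading; nearly all actives have a fitted effect of over 50% in size.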 Also: potency is read from the fitted curve at half-maximal effect.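 As to activity change, negative = cytotoxicity: 0% = DMSO only and full effect = 92 µM tetraoctylammonium bromide.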 The method, boiled down: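 CellTiter-Glo luminescence (cellular ATP) after 24 h compound exposure at 37 C in complete medium; 2500 cells/well, 5 h settling beforehand. Concentration-response fitted to standard Hill equation for AC50. Tetraoctylammonium bromide served as positive control.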
Assay [14] can be described thus: Cell Viability - LYMP2-015 (AID 971). Also: nearly all actives have a fitted effect of over 55% in size. Also: potency is read from the fitted curve at half-maximal effect. The method, boiled down: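 Acute toxicity was scored as a concentration-dependent drop in intracellular ATP in lymphoblastoid cells after 24 hr compound exposure in complete medium. Detection used CellTiter-Glo luciferase luminescence.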
Assay [15] in a line: Cell Viability - LYMP2-019 (AID 973). Also: nearly all actives have a fitted effect of over 55% in size. Also: potency is read from the fitted curve at half-maximal effect.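 As to activity change, negative = cytotoxicity: 0% = DMSO alone and full effect = 92 µM tetraoctylammonium bromide.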 The method, boiled down:
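Cells plated at 2500/well and allowed 5 hr at 37 C before compound addition. After 24 hr incubation, CellTiter-Glo reagent was added, plates sat 30 min at room temperature, and luminescence was recorded.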

A short description of assay [16]: Cell Viability - LYMP2-016 (AID 984).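 Also: cells exposed to compound for 24 hours at 37 °C; nearly all actives have a fitted effect of over 55% in size.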 Also: potency is read from the fitted curve at half-maximal effect. As to activity change, negative = cytotoxicity: % is scaled to controls: 0 for no effect and ±100 for the full control effect. The method, boiled down: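 qHTS, 1536-well: 2500 LYMP2-016 cells/well, 5 hr 37 C, compound added, 24 hr 37 C, CellTiter-Glo 30 min RT, luminescence. Tetraoctylammonium bromide positive control. AC50 via Hill fit.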
Assay [17] is described as follows: Cell Viability - LYMP2-018 (AID 985).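 Also: compound exposure lasted 24 hr at 37 °C; nearly all actives have a fitted effect of over 50% in size.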 Also: potency is read from the fitted curve at half-maximal effect.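 As to activity change, negative = cytotoxicity: plate controls were DMSO only for no effect and tetraoctylammonium bromide at 92 µM for full effect.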 The method, boiled down:
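Acute cytotoxicity is scored as a concentration-dependent drop in intracellular ATP after 24 hr exposure of the lymphoblastoid line in complete culture medium, measured by luciferase luminescence. Potency is expressed as AC50 from Hill modelling.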

In assay [18] the target is Tumor necrosis factor (Homo sapiens) (UniProt P01375). Description: qHTS assay to identify small molecules that stimulate Tumor Necrosis Factor-alpha (TNF-alpha) secretion (AID 651757; active = well fitted curve in the direction sought with a large enough effect in the signal ratio; the % refers to the signal ratio; also: 0% is about no effect). In a few lines: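 Secreted TNF-alpha from compound-treated THP-1 cells (17 hrs, 37 C) was quantified with a homogeneous time-resolved fluorescence antibody assay.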
Chain of Tumor necrosis factor (Homo sapiens) (P01375 whole entry, looked up): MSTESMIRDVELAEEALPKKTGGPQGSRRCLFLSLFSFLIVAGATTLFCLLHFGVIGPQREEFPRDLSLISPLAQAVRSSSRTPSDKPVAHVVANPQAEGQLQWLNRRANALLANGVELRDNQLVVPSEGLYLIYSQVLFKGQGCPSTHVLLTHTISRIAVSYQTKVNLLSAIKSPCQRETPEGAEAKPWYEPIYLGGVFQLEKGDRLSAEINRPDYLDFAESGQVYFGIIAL
Assay [19] can be described thus: Cell Viability - Hek293 (AID 427;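 active = compounds whose dose-response curve shows a full or clear partial loss of cell viability, called from curve shape rather than a numeric limit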;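 also: potency is read from the fitted curve at half-maximal effect; cells exposed to compound for 40 hours at 37 °C before reading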). Conditions: qHTS. The method, boiled down:
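Luminescent ATP content (CellTiter-Glo, 20 min at room temperature) was measured after a 40 hr, 37 °C compound exposure of HEK293 cells. AC50 values came from Hill-equation fits of qHTS concentration-response data normalized to DMSO and 100 uM tamoxifen.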

Assay [20] is described as follows: Cell Viability - Renal Proximal Tubule (AID 545).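 Also: cells exposed to compound for 40 hours; nearly all actives have a fitted effect of over 40% in size.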 Also: potency is read from the fitted curve at half-maximal effect. Conditions: renal proximal tubule cells viability; activity change, negative = cytotoxicity: at 91.7 µM (top of the series) unless noted. In a few lines:
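Rat kidney proximal tubule cells, freshly isolated; 1000 cells/well, 5 hr settle, compound 40 hr 37 °C. CellTiter-Glo 20 min RT, luminescence read. AC50 by standard Hill fit.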

The record followed here is PubChem BioAssay (NCATS).

Values without a mark were called inactive. Records with an inconclusive call do not appear. Activity calls are given as the source filed them. Unless noted, calls follow the shape of the dose curve; as a rule, active = well fitted curve in the direction sought with a large enough effect; inconclusive = small, poorly fitted or top-dose-only effect, or another doubt; inactive = no such curve, though single readings can be large; an effect the other way counts as inactive or inconclusive.

Consider `O=C(CCl)c1ccccc1`, for which the activity change, negative = cytotoxicity was -113% (active) in [1] and -109% (active) in assay [4]. Also, the Potency is 15.8 µM (active) in assay [2]; 15.8 µM (active) in [3]; 10 µM (active) in [13]; 7.94 µM (active) in assay [14]; 10 µM (active) in assay [15]; 10 µM (active) in assay [16]. In assay [17], the Potency is 10 µM (active). The outcome in [5], in assay [6], in assay [7], in assay [10] and in assay [11] was inactive. For the same compound, the Potency result in assay [8], in assay [12] and in assay [18] was “inactive” throughout. In assay [9], the caspase-3 activation was -9.68%.
For `CCCCCCCCn1sccc1=O`, the Potency in assay [19] was 35.3 µM (active); in [2], 12.6 µM (active); in [3] it was 12.6 µM (active); in assay [20], 12.6 µM (active); in assay [4], 12.6 µM (active); in assay [12], 25.1 µM (active). The Potency in assay [13] was 6.31 µM (active); in [14], 3.16 µM (active); in assay [15], 3.98 µM (active); in assay [16], 6.31 µM (active); in assay [17], 5.01 µM (active). The activity change, negative = cytotoxicity in [1] was -113% (active). For the same compound, the compound was classed as inactive in assay [5], in [6], in assay [7], in assay [10] and in [11]. The caspase-3 activation in assay [9] was -9.61%. Also, in assay [18], the Potency entry was “inactive”.
With `N#CSCSC#N`, the Potency in assay [19] was 34.5 µM (active); in assay [1], 25.1 µM (active); in [2], 10 µM (active); in [3] it was 10 µM (active); in assay [20], 5.01 µM (active); in assay [4], 12.6 µM (active). Besides, the Potency in assay [12] is 25.1 µM (active); in assay [13], 10 µM (active); in assay [14], 5.01 µM (active); in [15], 5.01 µM (active); in [16], 7.94 µM (active); in [17], 7.94 µM (active). Also, the compound was classed as inactive in [5], in assay [6], in assay [10] and in [11]. The Potency entry in assay [8] and in assay [18] was “inactive” each time. For the same compound, the caspase-3 activation in assay [9] is -10.2%.
Turning to `O=[N+]([O-])c1ccccc1Cl`, the Potency in [19] was greater than 92 µM.
`C(=NC1CCCCC1)=NC1CCCCC1`: the Potency in assay [1] was 10 µM (active); in assay [2], 1 µM (active); in assay [3], 1.26 µM (active). Besides, the Potency entry in assay [20], in assay [4], in [8], in [12], in assay [13] and in assay [18] was “inactive” throughout. Moreover, the outcome in assay [5], in assay [6], in assay [7], in assay [10] and in assay [11] was inactive.
Take `Oc1c(Cl)cc(Cl)cc1Cl`: the Potency in assay [19] is greater than 92 µM.
Consider `C#CCO`, for which the Potency in assay [19] is greater than 92 µM. Moreover, the activity change, negative = cytotoxicity in assay [1] was -2.19%. Moreover, the Potency result in assay [2], in assay [3], in assay [20], in assay [4], in assay [8] and in assay [12] was “inactive” throughout. The Potency entry in [13], in [14], in assay [15], in [16], in assay [17] and in assay [18] was “inactive” each time. For the same compound, the call in assay [5], in assay [6], in [7], in assay [10] and in assay [11] was inactive. The caspase-3 activation in assay [9] was 1.98%.
